SMILES strings stand for the structures. Several values for one entry are separate records, joined by “and”; a condition that tells them apart may be missing. Equal values may be shown once. Inconclusive results are not listed. Activity calls are given as the source filed them. Unless noted, calls come from the whole dose curve; as a rule, active = well fitted curve in the direction sought with a large enough effect; inconclusive = small, poorly fitted or top-dose-only effect, or another doubt; inactive = no such curve, though single readings can be large; an effect the other way counts as inactive or inconclusive.

A short description of assay [1]: Validation of Assay for Modulators of Lamin A Splicing (AID 1459; active = well fitted curve in the direction sought with a large enough effect in the signal ratio; the % refers to the signal ratio;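 note: cells exposed to compound for two days before reading; 0% is about no effect; ratio rise marks activators and ratio drop marks inhibitors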). The essentials:
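Readout: ratio of GFP (500-530 nm) to RFP (575-640 nm) total object intensity by 488 nm laser-scanning cytometry after 48 hrs. Cells were HeLa S3 clones carrying lamin A-EGFP minigene plus DsRed2 viability reporter; vehicle 0.5% DMSO final.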

The nature of assay [2]: qHTS Assay for Lipid Storage Modulators (AID 1519; calls by dose curve; for activity change, negative = inhibition: % is set by controls: 0 for no effect and ±100 for the full control effect). The conditions noted are these: Drosophila S3 cells, BODIPY lipid droplet/cell ratio, laser cytometry, cells loaded with oleic acid; for activity change, negative = inhibition: at 57.5 µM (top of the series). The method in brief:
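Cells seeded at 5,000 per well were treated with compounds over a concentration series and loaded with oleic acid (400 uM, as added). Lipid droplet fluorescence (488 nm excitation, 500-530 nm channel) was read by laser-scanning cytometry and normalized to 20 uM Triacsin C.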

Assay [3] addresses ATP-dependent DNA helicase Q1 (Homo sapiens) (UniProt P46063). Put plainly: qHTS Validation Assay for Inhibitors of RecQ-Like Dna Helicase 1 (RECQ1) (AID 2353).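 Note: plate controls were DMSO vehicle for no effect and enzyme-free control for full effect.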 The essentials: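 50 nM RECQ1T1 preincubated 15 min with compound in Tris pH 8.0 buffer with MgCl2, DTT, Tween-20 and 2.5 ug/ml poly(dI-dC); started with 200 nM TAMRA/BHQ-2 forked duplex and 2 mM ATP. Unwinding read as fluorescence (525/598 nm), two reads 2 h apart.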

The target of assay [4] is Galactokinase (Homo sapiens) (UniProt P51570). As to the kind of experiment: qHTS Validation Assay for Inhibitors of Human Galactokinase (GALK) (AID 493189). Note: 0% is about no effect. The method in brief:
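Luminescence from leftover ATP (Kinase-Glo Plus, 10 min) served as read-out after a 1 h room-temperature reaction of 5 nM GALK, 100 uM galactose and 35 uM ATP at pH8.0.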
(In general: Quantitative high-throughput screening tests each substance at several concentrations.)

Assay [5] is described as follows: qHTS drug screen for cell cycle checkpoint inhibitors in PARPi-resistant BRCA-mutant ovarian cancer cell lines. (AID 1963452; calls by dose curve; note: potency is the fitted concentration of half-maximal effect). The note with it: PEO1/OlaR viability, CellTiter-Glo luminescence, 96 h; for Z-AUC: stronger effect = lower value. The method in brief:
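PEO1, PEO4 and PEO1/OlaR ovarian cancer cells, 600 per well, exposed 96 h at 37C to a dilution series. Viability read by CellTiter-Glo luminescence, normalized to DMSO and empty wells; activity summarized as Z-AUC.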

Setting [6] is: measured here: cell count channel max response.
Setting [7] is: measured here: lipid channel max response.

Galactokinase (Homo sapiens), sequence (P51570 whole entry, looked up): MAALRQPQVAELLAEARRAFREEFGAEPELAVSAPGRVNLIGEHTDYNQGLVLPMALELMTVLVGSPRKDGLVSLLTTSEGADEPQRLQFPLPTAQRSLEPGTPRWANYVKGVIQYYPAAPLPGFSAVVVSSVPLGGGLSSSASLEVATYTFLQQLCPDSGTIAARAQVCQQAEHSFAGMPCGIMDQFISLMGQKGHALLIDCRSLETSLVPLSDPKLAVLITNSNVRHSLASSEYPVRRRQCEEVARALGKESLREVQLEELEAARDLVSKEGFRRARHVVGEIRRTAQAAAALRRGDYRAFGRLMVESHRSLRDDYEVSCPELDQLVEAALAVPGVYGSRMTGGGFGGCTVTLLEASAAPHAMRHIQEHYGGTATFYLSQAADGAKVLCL
ATP-dependent DNA helicase Q1 (Homo sapiens), sequence (P46063 whole entry, looked up): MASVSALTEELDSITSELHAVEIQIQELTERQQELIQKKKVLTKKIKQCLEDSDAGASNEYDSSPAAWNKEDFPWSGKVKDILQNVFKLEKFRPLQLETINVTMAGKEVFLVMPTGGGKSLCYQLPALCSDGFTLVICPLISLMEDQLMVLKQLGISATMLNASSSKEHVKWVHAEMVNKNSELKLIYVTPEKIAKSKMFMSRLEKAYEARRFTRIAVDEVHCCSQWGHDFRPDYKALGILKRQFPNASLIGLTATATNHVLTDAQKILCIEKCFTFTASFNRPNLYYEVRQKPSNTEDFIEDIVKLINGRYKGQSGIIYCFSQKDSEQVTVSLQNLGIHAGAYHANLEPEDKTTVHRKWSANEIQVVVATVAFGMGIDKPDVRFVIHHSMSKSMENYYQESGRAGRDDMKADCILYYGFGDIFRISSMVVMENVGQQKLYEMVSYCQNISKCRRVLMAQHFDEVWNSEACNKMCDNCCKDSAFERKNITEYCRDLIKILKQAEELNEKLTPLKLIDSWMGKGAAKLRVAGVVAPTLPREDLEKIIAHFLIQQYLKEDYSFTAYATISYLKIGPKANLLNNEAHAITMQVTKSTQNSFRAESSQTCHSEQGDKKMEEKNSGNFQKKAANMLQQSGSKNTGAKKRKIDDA

Turning to `C=CCN1CC[C@@]2(C)c3cc(O)ccc3CC1[C@@H]2C`, the compound was called inactive in assay [1], in assay [3] and in assay [4]. The activity change, negative = inhibition in assay [2] is -0.315% (inactive). Besides, the max response in assay [2] (setting [6]) was determined as 26.7%; in assay [2] (setting [7]), 28.1%.

On to `CC[C@@H](CO)NC(=O)[C@H]1C=C2c3cccc4c3c(cn4C)C[C@H]2N(C)C1`, for which the compound was classed as inactive in assay [1], in assay [3] and in assay [4]. Also, the activity change, negative = inhibition in assay [2] was 2.02% (inactive). Further, the max response in assay [2] (setting [6]) is 18.8%; in assay [2] (setting [7]), 22.3%.

With `C#CCN(C)C(C)Cc1ccccc1` (stereo not drawn), the result in assay [1], in assay [3] and in assay [4] was inactive. For the same compound, the activity change, negative = inhibition in assay [2] was 2.75% (inactive). The values for the max response in assay [2] (setting [6]) and in assay [2] (setting [7]) were 64.3% and 65.5%, respectively.

For `C[N+]1(C)C2CC(OC(=O)C(CO)c3ccccc3)CC1C1OC12` (stereo not drawn), the compound was classed as inactive in assay [1], in assay [3] and in assay [4]. For the same compound, the activity change, negative = inhibition in assay [2] was 0.686% (inactive) and -2.43% (inactive). The max response was 53.9% and -15.4% in assay [2] (setting [6]); 52.9% and -17% in assay [2] (setting [7]).

For the compound `CCC(CO)NC(=O)[C@@H]1C=C2c3cccc4[nH]cc(c34)C[C@H]2N(C)C1` (stereo partly drawn), the compound was called inactive in assay [1], in assay [3] and in assay [4]. For the same compound, the activity change, negative = inhibition in assay [2] is 0.713% (inactive). Further, the max response in assay [2] (setting [6]) is -10.2%; in assay [2] (setting [7]) it was -11.2%.

Consider `NCC#Cc1ccccc1`, for which the compound was classed as inactive in assay [1], in assay [3] and in assay [4]. Also, the activity change, negative = inhibition in assay [2] was -4.59% (inactive). Further, the results for the max response in assay [2] (setting [6]) and in assay [2] (setting [7]) were -80.1% and -81.6%, respectively.

On to `C[C@]12CC[C@H]3[C@@H](CCC4C[C@H](O)CC[C@@]43C)[C@@H]1CC[C@@H]2O` (stereo partly drawn), for which the compound was called inactive in assay [1], in assay [3] and in assay [4].

In the case of `Oc1ccc2c3c1O[C@H]1[C@@H](O)CC[C@@]4(O)C(C2)N(CC2CCC2)CCC314` (stereo partly drawn), the compound was classed as inactive in assay [1], in assay [3] and in assay [4].

In the case of `N#CC(=Cc1ccc(O)c(O)c1)C(N)=S`, the compound was called inactive in assay [1], in assay [3] and in assay [4].

`Nc1ncnc2c1ncn2[C@@H]1O[C@H](COP(=O)(O)CP(=O)(O)OP(=O)(O)O)[C@H](O)[C@H]1O`: the compound was called inactive in assay [1], in assay [3] and in assay [4].

Regarding `CCCN(CCC)C(=O)Cc1c(-c2ccc(Cl)cc2)nc2c(Cl)cc(Cl)cn12`, the result in assay [1], in assay [3] and in assay [4] was inactive. In addition, in assay [2], the activity change, negative = inhibition is 1.58% (inactive). Also, the max response in assay [2] (setting [6]) was -21.2%; in assay [2] (setting [7]) it was -20.1%.

As for `C/C1=C/C[C@@H](/C(C)=C/c2csc(C)n2)OC(=O)C[C@H](O)C(C)(C)C(=O)[C@H](C)[C@@H](O)[C@@H](C)CCC1`, the Potency in assay [5] was 0.0195 µM (active). The values for the Z-AUC in assay [5] (measured here: PEO1 parental Z-AUC) and in assay [5] (measured here: PEO4 Z-AUC) were -2.71 and -2.82, respectively.

In the case of `CCNC(=O)[C@H]1O[C@@H](n2cnc3c(N)ncnc32)[C@H](O)[C@H]1O`, the call in assay [1], in assay [3] and in assay [4] was inactive.

As to `CCCC[N+]1(C)C2CC(OC(=O)C(CO)c3ccccc3)CC1C1OC12` (stereo not drawn), the compound was classed as inactive in assay [1], in assay [3] and in assay [4]. In assay [2], the activity change, negative = inhibition is -1.49% (inactive). For the same compound, the max response in assay [2] (setting [6]) is 13.3%; in assay [2] (setting [7]) it was 13.7%.

`CCN1C[C@]2(C)CC[C@H](O)[C@@]34[C@@H]5C[C@@H]6[C@@H](OC)C[C@@](O)(C5[C@H]6O)[C@@H](C[C@@H]23)[C@@H]14`: the compound was classed as inactive in assay [1], in assay [3] and in assay [4]. Also, the activity change, negative = inhibition in assay [2] was 1.56% (inactive). Moreover, the figures for the max response in assay [2] (setting [6]) and in assay [2] (setting [7]) were -17.1% and -16.8%, respectively.

Turning to `CCCCN1C2CCC1CC(OC(c1ccc(F)cc1)c1ccc(F)cc1)C2` (stereo not drawn), the compound was called inactive in assay [1], in assay [3] and in assay [4].

Regarding `CCCN1CCC[C@@H](c2cccc(C#N)c2)C1`, the outcome in assay [1], in assay [3] and in assay [4] was inactive.

Regarding `CC12CCC3C(CCC4=C(O)C(=O)CCC43C)C1CCC2=O` (stereo not drawn), the outcome in assay [1], in assay [3] and in assay [4] was inactive.

With `NC(Cn1ccc(=O)[nH]c1=O)C(=O)O` (stereo not drawn), the outcome in assay [1], in assay [3] and in assay [4] was inactive. For the same compound, the activity change, negative = inhibition in assay [2] was -1.49% (inactive). The max response is -18.2% in assay [2] (setting [6]) and -23.6% in assay [2] (setting [7]).

On to `CC1Cc2cc3c(cc2C(c2ccc(N)cc2)=NN1)OCO3` (stereo not drawn), for which the compound was classed as inactive in assay [1], in assay [3] and in assay [4]. The activity change, negative = inhibition in assay [2] is 1.87% (inactive). For the same compound, the figures for the max response in assay [2] (setting [6]) and in assay [2] (setting [7]) were 56.1% and 60.1%, respectively.

Take `COc1ccc2c3c1O[C@H]1C(=O)CC[C@@]4(O)C(C2)N(CC2CC2)CCC314` (stereo partly drawn): the result in assay [1], in assay [3] and in assay [4] was inactive.

On to `CCCN1CCC[C@@H]2Cc3n[nH]cc3C[C@H]21`, for which the outcome in assay [1], in assay [3] and in assay [4] was inactive. Besides, the activity change, negative = inhibition in assay [2] was 3.49% (inactive). In addition, the max response in assay [2] (setting [6]) stood at 9.58%; in assay [2] (setting [7]) it was 14.1%.

For the compound `COC(=O)C(N)CCCN=C(N)N[N+](=O)[O-]` (stereo not drawn), the outcome in assay [1], in assay [3] and in assay [4] was inactive.

Turning to `C[C@H]1OC[C@@H](C[N+](C)(C)C)O1`, the compound was classed as inactive in assay [1], in assay [3] and in assay [4].

With `CN1CCC23CCCC[C@H]2C1Cc1ccc(O)cc13` (stereo partly drawn), the result in assay [1], in assay [3] and in assay [4] was inactive. Also, the activity change, negative = inhibition in assay [2] was 0.333% (inactive). Also, the max response in assay [2] (setting [6]) was 15.7%; in assay [2] (setting [7]), 15.2%.

Take `C[C@H]1C2Cc3ccc(O)cc3[C@]1(C)CCN2CC1CC1`: the call in assay [1], in assay [3] and in assay [4] was inactive.

`NNCc1cccc(O)c1`: the compound was called inactive in assay [1], in assay [3] and in assay [4].

With `COc1ccc2c(c1O)-c1cccc3c1C(C2)N(C)CC3` (stereo not drawn), the call in assay [1], in assay [3] and in assay [4] was inactive.

For the compound `CCCN1CCCC(c2cccc(O)c2)C1` (stereo not drawn), the outcome in assay [1], in assay [3] and in assay [4] was inactive.

`COc1cc(C[C@@H](C)N)c(OC)cc1I`: the result in assay [1], in assay [3] and in assay [4] was inactive.

For the compound `CCN(CC)C(=O)N[C@@H]1C[C@@H]2c3cccc4[nH]cc(c34)C[C@H]2N(C)C1`, the compound was classed as inactive in assay [1], in assay [3] and in assay [4]. The activity change, negative = inhibition in assay [2] is -3.98% (inactive). Further, the max response in assay [2] (setting [6]) turned out to be 28.2%; in assay [2] (setting [7]), 24%.

As to `CC(C)(O)C1C2OC(=O)C1[C@]1(O)C[C@H]3O[C@]34C(=O)O[C@H]2[C@]14C` (stereo partly drawn) (tested in a mixture with another compound), the outcome in assay [1], in assay [3] and in assay [4] was inactive.
